Measured values reported in PubChem BioAssay AID602350 (Broad Institute, 2012).
Potency and affinity values are given separately. Activity calls are given as the source filed them.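 The calls were made as follows: active = absorbance falls by 30% or more versus neutral controls, with a potency fitted within twice the top valid dose; inconclusive = no clear call, values can overlap the other calls; inactive = change opposite to expected direction, plus the rest.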

target: Protein disulfide-isomerase (Homo sapiens) (UniProt P07237); test: PDI inhibitors, insulin aggregation turbidity, dose response, biochemical, absorbance, cherry-picked samples (AID 602350); details: recombinant PDI insulin aggregation, absorbance 650 nm, 90 min; series mostly up to 19.5 µM
Sequence (P07237 whole entry, looked up): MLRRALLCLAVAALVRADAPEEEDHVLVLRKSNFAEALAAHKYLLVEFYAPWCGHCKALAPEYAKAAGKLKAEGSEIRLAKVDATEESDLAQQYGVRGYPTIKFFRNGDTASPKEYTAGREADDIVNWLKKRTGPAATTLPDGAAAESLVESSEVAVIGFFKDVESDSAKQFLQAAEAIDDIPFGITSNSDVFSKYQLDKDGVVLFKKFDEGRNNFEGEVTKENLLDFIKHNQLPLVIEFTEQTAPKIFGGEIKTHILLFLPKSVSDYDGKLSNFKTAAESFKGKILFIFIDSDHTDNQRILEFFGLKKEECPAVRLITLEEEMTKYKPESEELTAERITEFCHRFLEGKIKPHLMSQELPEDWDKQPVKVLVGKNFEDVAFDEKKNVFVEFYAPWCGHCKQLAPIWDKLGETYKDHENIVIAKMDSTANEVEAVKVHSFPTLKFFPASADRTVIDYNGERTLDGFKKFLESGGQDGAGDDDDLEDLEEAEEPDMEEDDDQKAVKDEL

outcome, inactive:
O=C(CCc1nc(-c2ccccc2F)no1)Nc1ccc(Oc2ccccc2)cc1
CNC[C@@H]1Oc2c(NS(C)(=O)=O)cccc2C(=O)N([C@@H](C)CO)C[C@H]1C
S=C(NCCN1CCOCC1)Nc1ccc(Br)cc1
Cc1c(-n2cc(C(=O)c3cc(Br)ccc3O)cc(C#N)c2=O)c(=O)n(-c2ccccc2)n1C
NC1=NC[C@H](Cc2ccc(O)cc2)N1CC1CCCCC1
Cc1ccc(SCC(=O)c2sc(-c3ccccc3)nc2C)cc1
CCOc1ccc2[nH]c(=O)c(CN(CCO)C(=O)CC)cc2c1
CC(=O)OCC(=O)NCc1ccc2c(c1)OCO2
Cc1ccc(N2CC(C(=O)N3CCCCCC3)CC2=O)cc1 (centres undefined)
Cc1noc(C)c1S(=O)(=O)Nc1ccc2c(c1)CC(=O)N([C@H](C)CO)C[C@H](C)[C@H](CN(C)S(C)(=O)=O)O2
CCOC(=O)C1=C(c2ccccc2)N=c2s/c(=C\c3cccc(O)c3)c(=O)n2C1c1cccs1 (centres undefined)
CCOC(=O)C1(CCOc2ccccc2)CCN(Cc2ccc(O)cc2)CC1
CCOC(=O)C1(CCOc2ccccc2)CCN(Cc2ccc(OC)cc2)CC1
COc1cc2c(cc1OC)C(C)N(CC(=O)Nc1ccc(S(=O)(=O)N3CCCC3)cc1)CC2 (centres undefined)
O=C(Nc1oc2ccccc2c(=O)c1-c1ccc(Cl)cc1)c1ccco1
CCOC(=O)c1oc2cccc(O)c2c1CN(Cc1ccccc1)C(C)=O
Cc1ccc(N(Cc2ccccc2)C(=O)c2cccc(S(=O)(=O)N3CC(C)OC(C)C3)c2)cc1 (centres undefined)
O=C1NC[C@H](Cc2ccccc2)N(C[C@H]2CCCN2C[C@H](Cc2ccc(O)cc2)N2C[C@H](Cc3ccc(O)cc3)N(CC3CCCCCC3)C(=O)C2=O)C1=O
O=C(COC(=O)c1ccccc1NC(=O)c1ccco1)NCCC1=CCCCC1
Cc1nnc(N/N=C/c2ccc(-c3ccccc3F)o2)n1N
COc1ccc(OCCN2CCC(C(=O)NC(c3ccsc3)c3ccccc3C)CC2)cc1 (centres undefined)
COc1cccc(NC(=O)CN(C)C(=O)/C=C/c2cc(OC)ccc2OC)c1
COc1ccc(CCNC(=O)c2cc(S(=O)(=O)N(C)C)ccc2N2CCCC2)cc1
Cc1ccc(-n2ncc3c(=O)[nH]c(SCC(=O)N4CCCc5ccccc54)nc32)cc1
CCOC(=O)c1c(CN2CCOCC2)n(-c2ccccc2)c2cc(Br)c(OC)cc12
CN(C)c1ccc(C2(O)C(=O)c3ccccc3C2=O)cc1
CCCNC(=O)c1cccc(COc2ccccc2OC)c1
Cc1cccc(C(=O)OCC(=O)N2CCCCCC2)c1O
O=c1cc(CSc2nnnn2-c2ccc(O)cc2)nc2sccn12
CCOc1cc(/C=C/C(=O)c2ccc(O)cc2)ccc1OCC(=O)N(C)C
COc1ccccc1NS(=O)(=O)c1cccc(C(=O)NCC2(N(C)C)CCCCC2)c1
Cc1ccc2c(c1)Oc1ccc(NC(=O)CCl)cc1C(=O)N2
O=C(NCCCN1CCOCC1)C(Sc1ccccc1)c1ccccc1 (centres undefined)
Cc1ccc(O)c(NC(=O)CSc2n[nH]c(-c3ccccc3)n2)c1
CCOc1ccc(NC(=O)CN(C)C(=O)c2cc(C)nc3ccccc23)cc1OCC
CCCCn1c(SCC(=O)Nc2ccc(C)c(S(=O)(=O)N3CCOCC3)c2)nnc1C(CC)N(C)C (centres undefined)
CCCCNC(=O)Nc1ccon1
Cc1ccc2c(=O)n3c(nc2c1)C(Cc1ccc(O)cc1)NC(=O)c1cccnc1-3 (centres undefined)
Cc1c(C(=O)N2CCOCC2)sc2ncn(CC(=O)N3CCC(C)CC3)c(=O)c12
